Drawing on the OligoGym collection, this text covers sensor-assay potency score (higher = more potent) for 40 sequences.
Note: reference of the scale not given here.

The target in one assay is GPS1. As to the kind of experiment: pooled miR-30 sensor sort-seq; sequence = guide strand. The following applies: shRNA.
Regarding TTGCTGTGTGAGTCCACACGGG, the sensor-assay potency score (higher = more potent) was -0.414.

TACTGTTCCAGATCCAGGCTGG gave a sensor-assay potency score (higher = more potent) of 0.176.

Turning to TTGCGCTGCAGCTCCTGCCGGT, the sensor-assay potency score (higher = more potent) was -0.804.

For AACAACTTGAAGGAGCTGCTGG, the sensor-assay potency score (higher = more potent) was -0.415.

As for TCCAGCTCCAAGAACAACTTGA, the sensor-assay potency score (higher = more potent) was -0.994.

In turn, TTGTAGTTCTTCAGGTCTGTGT registered a sensor-assay potency score (higher = more potent) of -0.35.

Take TTGAAGGCTGCCGCCATCCTAT: the sensor-assay potency score (higher = more potent) was -1.18.

Sequence TAGCACTTGAGGGCGTTGCTGA registered a sensor-assay potency score (higher = more potent) of -0.484.

In turn, TTGACATGGATCTGGTTGCGGA displayed a sensor-assay potency score (higher = more potent) of -0.378.

TTCATCTCGTCCAGCATCTTGA gave a sensor-assay potency score (higher = more potent) of -0.805.

A further assay addresses GPT2. Described as above. The following applies: shRNA.
Consider TCATGCAGTAGAACATGTCTGG, for which the sensor-assay potency score (higher = more potent) came to 0.355.

Sequence TTCAGGATCGTAGAAATGCCGT returned a sensor-assay potency score (higher = more potent) of -0.741.

Consider TTCACCTTCTGCAGCACCGTTT, for which the sensor-assay potency score (higher = more potent) is -0.638.

For TCTGTAACCACACTCGCCCATG, the sensor-assay potency score (higher = more potent) is -1.08.

The sequence TTAGCATCTTCTGGGAAGCTGG showed a sensor-assay potency score (higher = more potent) of -0.879.

As for TTGGCAGGAATGAAGATCCGAG, the sensor-assay potency score (higher = more potent) is -0.485.

In the case of TAACAGATTCAGAGAACCCTGG, the sensor-assay potency score (higher = more potent) is 0.0686.

The sequence TACAGCACCTTCTTGAAGGAGT had a sensor-assay potency score (higher = more potent) of -0.472.

Take TTGGTTAAACAGGTCTTCCGTC: the sensor-assay potency score (higher = more potent) came to 0.251.

The sequence TTGATCACCTCCATGTAGCCTC showed a sensor-assay potency score (higher = more potent) of 0.135.

As for TTTCACCTTCTGCAGCACCGTT, the sensor-assay potency score (higher = more potent) is -1.46.

For a further assay, the target named is GPX1. Described as above. The following applies: shRNA.
Take ATTCAGAATCTCTTCGTTCTTG: the sensor-assay potency score (higher = more potent) came out at 0.126.

Turning to TTCCAGGCAACATCGTTGCGAC, the sensor-assay potency score (higher = more potent) was -1.

TTCGTTCTTGGCGTTCTCCTGA yielded a sensor-assay potency score (higher = more potent) of 0.781.

On to ACATCGTTGCGACACACCGGAG, for which the sensor-assay potency score (higher = more potent) is -1.77.

Consider TTCAGAATCTCTTCGTTCTTGG, for which the sensor-assay potency score (higher = more potent) worked out at 0.596.

ATTCTCGATAAGTAGTACCTTG returned a sensor-assay potency score (higher = more potent) of -0.704.

Sequence TTGGGGTCGGTCATAAGCGCGG yielded a sensor-assay potency score (higher = more potent) of -1.09.

Consider TTTTCTATGAGTCACCGGGATT, for which the sensor-assay potency score (higher = more potent) is -1.88.

TAGGTTTAGAGGAAACACCCTC yielded a sensor-assay potency score (higher = more potent) of -0.561.

As for AACATCGTTGCGACACACCGGA, the sensor-assay potency score (higher = more potent) is -0.00294.

TTCATCTGGGTGTAGTCCCGGA had a sensor-assay potency score (higher = more potent) of -0.32.

On to AATCTCTTCGTTCTTGGCGTTC, for which the sensor-assay potency score (higher = more potent) was -1.08.

The next assay concerns the target GPX2. The description is as above. Particulars: shRNA.
TTGAGCTGGGTGAAGTCCCGGG displayed a sensor-assay potency score (higher = more potent) of -0.183.

As to TATGAGGAACTTCTCAAAGTTC, the sensor-assay potency score (higher = more potent) is -1.27.

The sequence TTGATGGTTGGGAAGGTGCGGC had a sensor-assay potency score (higher = more potent) of -0.796.

Consider TTGATGTCAGGCTCAATGTTGA, for which the sensor-assay potency score (higher = more potent) was -0.614.

ATACTTGAGACTGTTCAGGATC displayed a sensor-assay potency score (higher = more potent) of -0.893.

Consider TTGCAGCTCGTTGAGCTGGGTG, for which the sensor-assay potency score (higher = more potent) is -0.963.

TTGAAATCTACCTTCTCCCCAT displayed a sensor-assay potency score (higher = more potent) of 0.588.
